# An excerpt weighted towards active compounds, which were near 19% of everything screened.
# KB-3-1 cytotox: qHTS assay for MDR1-selective chemotherapeutics: Primary screen using the parental adenocarcinoma cell KB-3-1; actives 1.4% (n = 400,000); Potency, µM (highest dose often 46.1 µM), most hits filed as cytotoxic; KB-3-1 viability, CellTiter-Glo ATP luminescence, 72 h; further: nearly all actives have a fitted effect of over 60% in size
#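 Screening of KB-3-1 cells (DMEM, 10% FBS, phenol-red free) ran from lowest to highest compound concentration; after 72 h at 37 °C viability was read luminescently and curves fitted.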
# HT1080 IDH1KD tx: qHTS for induction of synthetic lethality in tumor cells producing 2HG: qHTS for the HT-1080-IDH1KD cell line; actives 2% (n = 360,000); Potency, µM (highest dose often 46.1 µM), inactives show top-dose activity, negative = toxicity, hits mostly cytotoxic; HT-1080 IDH1 knockdown viability, ATP luminescence, 48 h;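 further: 0% = DMSO wells and -100% = cell-free medium wells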
#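 % activity derives from luminescence (CellTiter-Glo), normalised to DMSO and no-cell wells. HT-1080-IDH1KD cells, 750/well, had 48 h compound exposure at 37 °C.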
# KB-V1 cytotox: qHTS assay for MDR1-selective chemotherapeutics: Primary screen using the drug-selected MDR subline cells KB-V1; KB-V1 MDR cells viability, CellTiter-Glo, 72 h; Potency, µM (titrated, usually from 46.1 µM), usual class: cytotoxic; actives 3.4% (n = 400,000); AID 1347076, 2019; further: nearly all actives have a fitted effect of over 60% in size
#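 Readout: CellTiter-Glo luminescence, 10 min after addition. Cells: KB-V1 MDR subline, 72 h at 37 degrees C with compound. Analysis: corrected, normalized data fitted to concentration-effect curves.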
# DT40 TDP1 no CPT: qHTS for Inhibitors of human tyrosyl-DNA phosphodiesterase 1 (TDP1): qHTS in cells in absence of CPT; Potency, µM (highest dose often 46.2 µM), for the others: at the highest dose activity change, negative = growth inhibition, most hits filed as inhibitors; DT40 Tdp1-/- hTDP1 cells, no CPT, ATP luminescence, 48 h; actives 15% (n = 420,000); further: nearly all actives have a fitted effect of over 55% in size
#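 Compound effects on proliferation are scored in DT40 Tdp1-/-;hTDP1 cells in the absence of CPT. ATP levels (CellTiter-Glo luminescence) are recorded after a ≥48 hr, 37 °C incubation.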
# DT40 TDP1 CPT: qHTS for Inhibitors of human tyrosyl-DNA phosphodiesterase 1 (TDP1): qHTS in cells in presence of CPT; actives 12% (n = 420,000); chicken DT40 Tdp1-/-;hTDP1 cells + 20 nM CPT, ATP luminescence, 48 h; Potency, µM (highest dose often 46.2 µM), inactives show at the top dose activity change, negative = growth inhibition, hits mostly inhibitors; further: nearly all actives have a fitted effect of over 55% in size
#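 Chicken DT40 Tdp1-/- cells complemented with human TDP1, 400 cells/well, exposed to compounds plus 20 nM camptothecin for at least 48 h at 37 C; viability read as ATP content by CellTiter-Glo luminescence.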
# HT1080-NT tox: qHTS for induction of synthetic lethality in tumor cells producing 2HG: qHTS for the HT-1080-NT fibrosarcoma cell line; HT-1080-NT fibrosarcoma viability, CellTiter-Glo ATP luminescence, 48 h; AID 686970, 2013; Potency, µM (top dose mostly 46.1 µM), for the others: top-dose activity, negative = less viability, hits mostly cytotoxic; actives 1.6% (n = 360,000);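 further: NT is the 2HG producing partner of a matched IDH1 knockdown line; 0% = DMSO-treated cells and -100% = media-only wells without cells; nearly all actives have a fitted effect of over 55% in size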
#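 HT-1080-NT fibrosarcoma cells (2HG-overproducing), 750 cells/well in RPMI with 5% FBS, dosed after 2 h and incubated 48 h at 37C. CellTiter-Glo luminescence normalized to DMSO and no-cell wells; concentration-response curves fitted and classed.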
# Numbers without * were called inactive; i = inactive; u = inconclusive; x = no result given; [ ] = another dose, or the depositor's remark. The call rests on the fitted dose curve; in most records, active means well fitted curve in the direction sought with a large enough effect; inconclusive means small, poorly fitted or top-dose-only effect, or another doubt; inactive means no such curve, though single readings can be large; an effect the other way counts as inactive or inconclusive. Unless noted, on the % scale 0 is the no-effect control and ±100 the full control effect; potency means the concentration at half of the fitted maximal effect.
SMILES,KB-3-1 cytotox,HT1080 IDH1KD tx,KB-V1 cytotox,DT40 TDP1 no CPT,DT40 TDP1 CPT,HT1080-NT tox
Cc1ccccc1-n1nc(C)c2cc(C(=O)N3CCN(S(=O)(=O)c4ccccc4)CC3)sc21,i,11.2%,23.1µM*,-25.9%,0.8%,9.1%
COc1ccc(CNCCc2ccc(Cl)cc2)cc1OCc1ccccc1,u,u,i,4.61µM*,6.51µM*,u
Cc1ccc(SCC(=O)NCc2ccco2)cc1,i,12.3%,i,-12.6%,-25.5%,7.3%
CCOC(=O)c1c(NC(=O)Cc2ccccc2)sc2c1CC(C)(C)NC2(C)C,i,-11.3%,i,u,u,-22.1%
CCC(C(=O)OCC(=O)C1(O)CCC2C3CCC4=CC(=O)CCC4(C)C3C(O)CC21C)C(C)C (stereo not drawn),u,-6.0%,u,16.4µM*,9.2µM*,-7.7%
COc1cc(OC)nc(-n2ncc(Br)c(Br)c2=O)n1,6.51µM*,1.64µM*,u,0.82µM*,0.651µM*,1.64µM*
CN1C(=O)S/C(=C/c2cccnc2)C1=O,i,-4.6%,i,-27.0%,u,15.5%
COc1ccccc1NC(=O)CSC1=Nc2ccccc2C2=NC(CCC(=O)NCc3ccco3)C(=O)N12 (stereo not drawn),i,x,i,16.4µM*,14.6µM*,x
O=c1c2cccnc2n(Cc2ccccc2F)c(=O)n1Cc1ccc(F)cc1,u,x,u,u,-19.6%,x
CC(C)NC(=O)Nc1ccc2c(c1)C(=O)N([C@H](C)CO)C[C@H](C)[C@@H](CN(C)S(=O)(=O)c1ccccc1)OCCCC[C@@H](C)O2,i,18.9%,i,-8.3%,-1.2%,2.8%
CCc1nc2ccc(C(=O)Nc3cccc(OC)c3)cn2c1N(C)Cc1ccc(OC)cc1,i,-29.0%,i,u,u,u
O=C(COC(=O)CSc1ccc([N+](=O)[O-])cc1)NCCc1ccccc1,i,19.0%,i,7.6%,-3.4%,11.2%
CCOC(=O)C1C(=O)CC(O)(c2ccccc2)CC1c1ccccc1 (stereo not drawn),i,-10.1%,23.1µM*,u,u,-7.6%
Cc1cc(C)nc(/N=C(\N)Nc2ccc3c(c2)OCCO3)n1,u,u,i,u,20.6µM*,-20.7%
COc1ccc(/C(C)=N/Nc2nc3ccccc3n3cnnc23)cc1OC,i,-7.0%,i,20.6µM*,u,2.8%
CCOc1ccc(Cl)cc1-c1cc(C(=O)NCc2cc(C(F)(F)F)cc(C(F)(F)F)c2)[nH]n1,u,u,u,u,23.1µM*,u
O=C(NCc1ccc(C(F)(F)F)cc1)c1ccc(-c2ccc(F)c(F)c2)c2ccoc12,i,16.7%,i,u,u,23.5%
CCc1ccc(OCC(=O)Nc2ncn[nH]2)c(Br)c1,i,x,i,0.4%,-7.1%,x
CC(NC(=O)CCl)c1ccc(Cl)c(Cl)c1 (stereo not drawn),u,16.4µM*,i,18.4µM*,16.4µM*,u
CCOC(=O)C1CCN(C(=O)c2cc(-c3ccncc3)nc3ccccc23)CC1,i,-5.9%,i,20.6µM*,u,2.1%
COCCn1c(=O)cnc2cnc(Nc3ccccc3)nc21,x,x,x,14.6µM*,9.2µM*,x
CCn1c(/C=C/N(C(C)=O)c2ccccc2)[n+](CC)c2ccc(Cl)cc21,i,4.6%,i,14.6µM*,16.4µM*,9.6%
COc1ccc(-c2csc(NCCc3nc4cc(Cl)c(Cl)cc4n3CCCO)n2)cc1,u,u,i,18.4µM*,u,-20.3%
CC(=O)N1CCN(C(=S)c2cccc([N+](=O)[O-])c2)CC1,i,6.2%,i,-9.1%,-10.5%,4.2%
Cc1ccc(-c2noc(CCC(=O)Nc3ccc(C)cn3)n2)cc1,i,-0.3%[9.24 µM],i,-28.2%,-27.7%,11.8%
SMILES,KB-3-1 cytotox,HT1080 IDH1KD tx,KB-V1 cytotox,DT40 TDP1 no CPT,DT40 TDP1 CPT,HT1080-NT tox
N#CC1=C2SCN(C3CCCCC3)CN2C(=O)CC1c1ccc(F)cc1 (stereo not drawn),i,x,u,16.4µM*,u,x
COc1ccccc1N1CCN(C(=O)C2CCN(S(=O)(=O)c3ccccc3)CC2)CC1,i,-0.9%,i,-18.8%,-18.5%,2.6%
CCn1c(=O)cc(SCC(=O)N2CCN(c3ccccc3OC)CC2)c2ccccc21,i,u,8.2µM*,u,18.4µM*,-4.1%
CN1CCC(NC(=O)c2cc(-c3cccc(Br)c3)nc3ccccc23)CC1,u,20.6µM*,i,u,u,20.6µM*
C=CCN(c1ccccc1)S(=O)(=O)c1cccc(C(=O)NCC(c2ccccc2OC)N2CCCC2)c1 (stereo not drawn),i,u,i,18.4µM*,18.4µM*,23.1µM*
O=C(CSc1nc2ccccc2nc1Cc1ccccc1)Nc1ccc2c(c1)OCO2,u,x,i,u,u,x
COc1cccc(C(=O)Nc2nnc(C(C)C)s2)c1,i,-3.5%,i,-19.7%,-2.4%,9.2%
Cc1nc2c(C#N)c(-c3ccc(Cl)cc3)ccn2n1,u,7.1%,u,11.8%,-29.8%,4.2%
Cc1ccc(-c2nnc(Nc3ccc(C(=O)N(C)C)cc3)c3ccccc23)cc1S(=O)(=O)NCC1CCCO1 (stereo not drawn),i,-8.1%,i,23.1µM*,14.6µM*,-3.5%
CN1C(=O)/C(=C/c2ccccc2F)Sc2ccc(C(=O)NCC3CCCO3)cc21 (stereo not drawn),i,u,i,u,23.1µM*,-10.4%
C[C@@H]1CN([C@H](C)CO)C(=O)c2cc(Br)cnc2O[C@@H]1CN(C)Cc1ccc(F)cc1,i,5.0%,i,-26.8%,-20.7%,-14.1%

# Assay outcomes from PubChem BioAssay.
